SMILES strings stand for the structures. Records with an inconclusive call do not appear. Activity calls are given as the source filed them. Calls come from the whole dose curve; as a rule, active = well fitted inhibition curve with a large enough effect; inconclusive = small, poorly fitted or top-dose-only effect; inactive = flat fitted curve, though single readings scatter. Where a SMILES comes first, the peptide text is derived from it. [ ]: non-standard residue; d: D form. Dolaproine = CO[C@@H]([C@@H]1CCCN1)[C@@H](C)C(=O)O; Dil = CC[C@H](C)[C@H](NC)[C@@H](CC(=O)O)OC; NMeV = CN[C@H](C(=O)O)C(C)C

The nature of this test: Identification of antibody-drug conjugate (ADC) payloads which are substrates of ATP-binding cassette drug efflux transporters: ABCB1-HeLa-KB-3-1 cell line. Conditions: KB-3-1 (HeLa derivative) viability, CellTiter-Glo, 48 h. The text has this: Antibody-drug conjugates (ADCs) feature an antibody recognizing a specific protein joined to a potent toxic payload. Numerous antibody-drug conjugates have received FDA approval; however, clinical resistance arises. Resistance mechanisms include decreased expression or mutation of the antibody target, impaired payload release, or increased expression of ATP-binding cassette (ABC) efflux transporters associated with multidrug resistance. We therefore sought to characterize the interaction of ABC multidrug transporters with ADC payloads. We performed a high-throughput screen with 27 common ADC payloads using cells lines expressing ABC transporters P-glycoprotein (P-gp, encoded by ABCB1) or ABCG2 (encoded by ABCG2). Confirmatory assays were also performed using cells transfected to express P-gp, ABCG2, or MRP1 (encoded by ABCC1). Several commonly used ADC payloads were substrates of P-gp, including calicheamicin gamma1, monomethyl auristatin E, DM1, and DM4. All the pyrrolobenzodiazepines tested - SJG136, SGD-1882, SG2057, and SG3199 - were substrates of P-gp, ABCG2, and MRP1. […] These findings highlight the risk of transporter-mediated resistance with certain ADC payloads and underscore the importance of selecting payloads that evade ABC transporter recognition in future ADC development.
HEK-293 cells were transfected with empty vector (pcDNA) or vector containing the human ABCB1 (MDR-19), ABCG2 (R-5), or ABCC1 gene (MRP1) and were maintained in EMEM with 2 mg/mL G418 added to maintain transporter expression. The HeLa derivative KB-3-1 and the P-gp overexpressing KB-8-5-11 subline were maintained in DMEM; KB-8-5-11 additionally received 100 ng/mL colchicine. H460 parental cells were obtained from the Division of Cancer Treatment and Diagnosis Tumor Repository, National Cancer Institute at Frederick, MD and were cultured in RPMI. The ABCG2 expressing subline H460 MX20 was generated by selecting H460 cells in 20 nM mitoxantrone. Media in all cases was supplemented with 10% FBS and 1% penicillin-streptomycin. We explored 27 common ADC payloads, in two orthogonal, paired cell line sets-a drug selected and transfected set for each transporter--to identify substrates of the ABC transporters P-gp and ABCG2. Compounds were sourced from Levena Biopharma (San Diego, CA), Selleck Chem (Houston, TX), ChemieTek (Indianapolis, IN), or Microsource Discovery Systems (Gaylordsville, CT). Screening was performed as previously described. Briefly, cells were plated at a density of 500 cells/well in 1536 well plates with compounds added using a 1536-head pin tool (Kalypsys, San Diego CA). Cells were incubated with cytotoxic drugs and processed with CellTiter Glo reagent (Promega, Madison, WI) to determine viability after 48 hours. P-gp substrates were identified by comparing compound activity between paired sets of low-expressing (sensitive) and over-expressing (resistant) cell lines.
As for `COc1cccc2c1C(=O)c1c(O)c3c(c(O)c1C2=O)C[C@@](O)(C(=O)CO)C[C@@H]3O[C@H]1C[C@H](N)[C@H](O)[C@H](C)O1`, the Potency was 236 nM (active).

Turning to `CC[C@]1(O)CC2CN(CCc3c([nH]c4ccccc34)[C@@](C(=O)OC)(c3cc4c(cc3OC)N(C)[C@H]3[C@@](O)(C(=O)OC)[C@H](OC(C)=O)[C@]5(CC)C=CCN6CC[C@]43[C@@H]65)C2)C1` (some centres undefined), the Potency is 6.7 nM (active).

On to `CCN[C@H]1CO[C@@H](O[C@H]2[C@H](O[C@H]3C#C/C=C\C#C[C@]4(O)CC(=O)C(NC(=O)OC)=C3/C4=C\CSSSC)O[C@H](C)[C@@H](NO[C@H]3C[C@H](O)[C@H](SC(=O)c4c(C)c(I)c(O[C@@H]5O[C@@H](C)[C@H](O)[C@@H](OC)[C@H]5O)c(OC)c4OC)[C@@H](C)O3)[C@@H]2O)C[C@@H]1OC`, for which the Potency was 1.3 nM (active).

In the case of `CCN(C(C)=O)[C@H]1CO[C@@H](O[C@H]2[C@H](O[C@H]3C#C/C=C\C#C[C@]4(O)CC(=O)C(NC(=O)OC)=C3/C4=C\CSSSC)O[C@H](C)[C@@H](NO[C@H]3C[C@H](O)[C@H](SC(=O)c4c(C)c(I)c(O[C@@H]5O[C@@H](C)[C@H](O)[C@@H](OC)[C@H]5O)c(OC)c4OC)[C@@H](C)O3)[C@@H]2O)C[C@@H]1OC`, the Potency was 8.4 nM (active).

For `CC(C)(C)OC(=O)Nc1ccc2[nH]c(C(=O)N3C[C@@H](CCl)c4c3cc(O)c3ccccc43)cc2c1`, the Potency is 5.9 nM (active).

For `CCc1c2c(nc3ccc(O)cc13)-c1cc3c(c(=O)n1C2)COC(=O)[C@]3(O)CC`, the Potency is 472 nM (active).

Consider `COc1cc2cc(c1Cl)N(C)C(=O)C[C@H](O)[C@]1(C)O[C@H]1[C@H](C)C1C[C@@](O)(NC(=O)O1)[C@H](OC)/C=C/C=C(\C)C2`, for which the Potency is 4720 nM (active).

With `COc1cccc2c1C(=O)c1c(O)c3c(c(O)c1C2=O)C[C@@](O)(C(=O)CO)C[C@@H]3O[C@H]1C[C@H]2[C@H](O[C@@H]3[C@@H](OC)OCCN32)[C@H](C)O1`, the Potency is 0.3 nM (active).

For `CC[C@H](C)[C@@H]([C@H](N)CC(=O)N1CCC[C@H]1[C@H](OC)[C@@H](C)C(=O)N[C@@H](Cc1ccccc1)c1nccs1)N(C)C(=O)[C@@H](NC(=O)[C@@H](NC)C(C)C)C(C)C`, the Potency is 0.1 nM (active).

Consider `CC[C@H](C)[C@@H]([C@H](N)CC(=O)N1CCC[C@H]1[C@H](OC)[C@@H](C)C(=O)N[C@@H](Cc1ccccc1)c1nccs1)N(C)C(=O)[C@@H](NC(=O)[C@H](C(C)C)N(C)C)C(C)C`, for which the Potency is 0.0748 nM (active).

Regarding `CN(C)CCOc1ccc2[nH]c(C(=O)N3C[C@@H](CCl)c4c3cc(O)c3ccccc43)cc2c1`, the Potency is 0.3 nM (active).

For `COc1ccc(C2=CN3C(=O)c4cc(OC)c(OCCCOc5cc6c(cc5OC)C(=O)N5C=C(c7ccc(N)cc7)C[C@@H]5C=N6)cc4N=C[C@H]3C2)cc1`, the Potency was 52.9 nM (active).

Turning to `COC(=O)c1cc2c3c(cc(O)c2[nH]1)N(C(=O)c1cc2cc(OC)c(OC)c(OC)c2[nH]1)CC3CCl` (centres undefined), the Potency was 0.5 nM (active).

Turning to `CC[C@H](C)[C@@H]([C@@H](CC(=O)N1CCC[C@H]1[C@H](OC)[C@@H](C)C(=O)N[C@@H](Cc1ccccc1)C(=O)O)OC)N(C)C(=O)[C@@H](NC(=O)[C@@H](NC)C(C)C)C(C)C` (H-[NMeV]V[Dil][Dolaproine]F-OH), the Potency is 66.6 nM (active).

(Values after PubChem BioAssay AID2061305 (National Center for Advancing Translational Sciences (NCATS), 2025).)
